The structures appear in SMILES notation. This is part of a sample that, as a whole, favours compounds with a hit. Of some 83,000 tested, about 20% had one in any assay.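 A percent growth of 40 corresponds to 60% growth inhibition; 0 means no net growth; -100 means all cells died. Active threshold: below 10.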 A number with no mark means an inactive call. Calls of active or inactive are those of the source.

Here are results for 8 molecules from PubChem BioAssay (NCI).

Some test systems named below: SR leukemia; RPMI-8226 leukemia; OVCAR-8 ovarian; OVCAR-5 ovarian; OVCAR-4 ovarian; SK-OV-3 ovarian; IGROV1 ovarian; OVCAR-3 ovarian; HS 578T breast; NCI/ADR-RES ovarian; T-47D breast; BT-549 breast; MDA-MB-435 melanoma; SW-620 colon; MCF7 breast; HCT-116 colon; HCC-2998 colon; KM12 colon.
What all share (experiment): NCI-60 one-dose screen, 48 h (100 = growth as untreated, 0 = no growth, -100 = all killed)
Holding throughout (conditions): 10 µM unless noted

Take `O=C1NC(=O)c2c1c1c3ccccc3[nH]c1c1oc3ccc(F)cc3c21`: the growth is 31.5% in the assay on SR leukemia; 74.5% in the assay on RPMI-8226 leukemia; 91.6% in the assay on OVCAR-8 ovarian; 84.1% in the assay on OVCAR-5 ovarian; 57.8% in the assay with OVCAR-4 ovarian; 84% in the assay on SK-OV-3 ovarian. The growth in the assay with IGROV1 ovarian was 21.1%; in the assay on OVCAR-3 ovarian, 83.1%; with HS 578T breast, 82.2%; with NCI/ADR-RES ovarian it was 79.1%; in the assay on T-47D breast it was 24.4%; in the assay with BT-549 breast, 71%. The growth with MDA-MB-435 melanoma was 76%; in the assay on SW-620 colon, 64.6%; with MCF7 breast it was 34%; with HCT-116 colon it was 69%; in the assay with HCC-2998 colon, 65.6%; in the assay with KM12 colon, 45.9%.
In the case of `O=C1/C(=C/c2ccc(C(F)(F)F)cc2)COc2ccc(O)c(O)c21`, the growth was 3.77% (active) with SR leukemia; -13.8% (active) in the assay on RPMI-8226 leukemia; 9.3% (active) in the assay with OVCAR-8 ovarian; -34.1% (active) with OVCAR-5 ovarian; 24.8% in the assay on OVCAR-4 ovarian; 81.6% with SK-OV-3 ovarian. The growth was -49.6% (active) with IGROV1 ovarian; -84.6% (active) in the assay on OVCAR-3 ovarian; 10.4% in the assay on HS 578T breast; -11.6% (active) with NCI/ADR-RES ovarian; -36.8% (active) in the assay on T-47D breast; 10.9% in the assay on BT-549 breast. Moreover, the growth in the assay with MDA-MB-435 melanoma is -5.38% (active); in the assay on SW-620 colon it was -46% (active); with MCF7 breast it was 4.91% (active); with HCT-116 colon, -35.5% (active); with HCC-2998 colon, -39.2% (active); in the assay with KM12 colon it was -31.3% (active).
For the molecule `OC(c1ccccc1)(c1ccccc1)c1ccccc1-c1ccccc1`, the growth is 95.2% in the assay with SR leukemia; 82.9% in the assay on RPMI-8226 leukemia; 96.7% with OVCAR-8 ovarian; 94.7% in the assay with OVCAR-5 ovarian; 80.4% in the assay with OVCAR-4 ovarian; 86.6% in the assay on SK-OV-3 ovarian. In addition, the growth was 91.2% in the assay on IGROV1 ovarian; 101% in the assay with OVCAR-3 ovarian; 94.2% in the assay with HS 578T breast; 85.5% in the assay on NCI/ADR-RES ovarian; 69.8% with T-47D breast; 104% in the assay with BT-549 breast. For the same molecule, the growth in the assay on MDA-MB-435 melanoma is 108%; in the assay with SW-620 colon, 82.4%; in the assay on MCF7 breast it was 83.5%; with HCT-116 colon, 72.1%; with HCC-2998 colon, 88.5%; with KM12 colon, 93.6%.
For the molecule `O=C1CC2C=CCN2C=C1NC(=O)C1CCCCC1` (centres undefined), the growth with SR leukemia was 103%; in the assay with RPMI-8226 leukemia it was 107%; in the assay with OVCAR-8 ovarian it was 109%; in the assay with OVCAR-5 ovarian, 102%; in the assay on OVCAR-4 ovarian, 105%; with SK-OV-3 ovarian it was 111%. For the same molecule, the growth is 105% in the assay on IGROV1 ovarian; 98.9% in the assay on OVCAR-3 ovarian; 105% with HS 578T breast; 98.5% with NCI/ADR-RES ovarian; 84% in the assay on T-47D breast; 117% with BT-549 breast. Further, the growth in the assay on MDA-MB-435 melanoma is 102%; in the assay on SW-620 colon, 107%; with MCF7 breast it was 92.3%; in the assay on HCT-116 colon, 94.8%; in the assay with HCC-2998 colon it was 88.3%; with KM12 colon it was 96.1%.
As to `CCOC(=O)c1c(NC(=O)c2ccc(OC)cc2)sc2c(CN(C)C)c(O)ccc12`, the growth in the assay on SR leukemia is -21.5% (active); in the assay with RPMI-8226 leukemia, 15.8%; with OVCAR-8 ovarian, 84.2%; in the assay with OVCAR-5 ovarian it was 90.6%; with OVCAR-4 ovarian, 85.2%; in the assay with SK-OV-3 ovarian it was 99.6%. Besides, the growth in the assay on IGROV1 ovarian is 90.7%; in the assay with OVCAR-3 ovarian, 106%; in the assay on HS 578T breast, 88.9%; with NCI/ADR-RES ovarian, 84.5%; in the assay on T-47D breast, 77.3%; with BT-549 breast it was 95.5%. The growth in the assay with MDA-MB-435 melanoma was 68.8%; with SW-620 colon it was 70.4%; in the assay with MCF7 breast it was 70.4%; in the assay on HCT-116 colon, 51.3%; with HCC-2998 colon, 23.1%; with KM12 colon, 81.8%.
`COC1=CC(c2ccc[nH]2)=N/C1=C\c1[nH]c(C)c(CC(=O)OCc2ccccc2)c1C`: the growth in the assay with SR leukemia is -25.5% (active); in the assay with RPMI-8226 leukemia it was -41.1% (active); in the assay with OVCAR-8 ovarian, 9.46% (active); in the assay on OVCAR-5 ovarian it was 9.74% (active); in the assay with OVCAR-4 ovarian, 10.5%; with SK-OV-3 ovarian, 11%. The growth in the assay with IGROV1 ovarian was -3.67% (active); in the assay on OVCAR-3 ovarian, -49.5% (active); in the assay with HS 578T breast, -6.47% (active); in the assay on NCI/ADR-RES ovarian, 1.3% (active); in the assay on T-47D breast, -28.6% (active); in the assay with BT-549 breast, -1.22% (active). Besides, the growth with MDA-MB-435 melanoma is -21.3% (active); with SW-620 colon, -6.46% (active); in the assay with MCF7 breast it was 4.14% (active); in the assay with HCT-116 colon, -35% (active); in the assay on HCC-2998 colon, 13.4%; in the assay with KM12 colon, -9.28% (active).
Take `COc1cc(OC)cc(C2C(C#N)=C(N)Oc3c2ccc2ccc(O)cc32)c1` (centres undefined): the growth with SR leukemia is 12.6%; in the assay with RPMI-8226 leukemia it was 8.83% (active); in the assay with OVCAR-8 ovarian it was 18.1%; with OVCAR-5 ovarian, 33.1%; in the assay with OVCAR-4 ovarian it was 55.6%; in the assay on SK-OV-3 ovarian, 42.3%. The growth was 14.3% in the assay with IGROV1 ovarian; -16% (active) with OVCAR-3 ovarian; 53.2% in the assay with HS 578T breast; -8.97% (active) in the assay with NCI/ADR-RES ovarian; 58.4% in the assay on T-47D breast; 26.2% with BT-549 breast. In addition, the growth in the assay with MDA-MB-435 melanoma is 4.98% (active); in the assay on SW-620 colon it was 26.1%; in the assay on MCF7 breast, 7.95% (active); with HCT-116 colon, 4.25% (active); in the assay on HCC-2998 colon it was 7.75% (active); in the assay with KM12 colon, 5.84% (active).
For `COc1ccc(Cn2cc(C(=O)N=Nc3c(O)[nH]c4c(Cl)cccc34)nn2)cc1`, the growth in the assay with SR leukemia was 80.3%; with RPMI-8226 leukemia, 106%; with OVCAR-8 ovarian it was 97.4%; with OVCAR-5 ovarian, 123%; in the assay on OVCAR-4 ovarian, 104%; with SK-OV-3 ovarian it was 113%. Also, the growth is 103% in the assay with IGROV1 ovarian; 113% in the assay on OVCAR-3 ovarian; 97.5% in the assay with HS 578T breast; 105% in the assay on NCI/ADR-RES ovarian; 100% in the assay with T-47D breast; 111% in the assay with BT-549 breast. For the same molecule, the growth with MDA-MB-435 melanoma was 101%; with SW-620 colon, 99.7%; in the assay on MCF7 breast it was 84.3%; with HCT-116 colon, 91.6%; in the assay with HCC-2998 colon, 99.3%; with KM12 colon it was 107%.
